# From publication PMC7862700, “An all-to-all approach to the identification of sequence-specific readers for epigenetic DNA modifications on cytosine”
# Assays:
# Experiment in all cases: DAPPL (digital affinity profiling via proximity ligation, sequencing); 10 mM Tris-HCl pH 7.5, 50 mM NaCl, 1 mM DTT, 4% glycerol, room temperature, 30 min; GST-TFs on glutathione beads, 16-mer random dsDNA library, 0.1% formaldehyde crosslink after washing; high values mean tight binding
# FLI1 = target: T1, FLI1 (Homo sapiens, UniProt Q01543 1-452); details: protein: recombinant; tags: N-terminal GST; dsDNA, one strand shown
# T1 sequence: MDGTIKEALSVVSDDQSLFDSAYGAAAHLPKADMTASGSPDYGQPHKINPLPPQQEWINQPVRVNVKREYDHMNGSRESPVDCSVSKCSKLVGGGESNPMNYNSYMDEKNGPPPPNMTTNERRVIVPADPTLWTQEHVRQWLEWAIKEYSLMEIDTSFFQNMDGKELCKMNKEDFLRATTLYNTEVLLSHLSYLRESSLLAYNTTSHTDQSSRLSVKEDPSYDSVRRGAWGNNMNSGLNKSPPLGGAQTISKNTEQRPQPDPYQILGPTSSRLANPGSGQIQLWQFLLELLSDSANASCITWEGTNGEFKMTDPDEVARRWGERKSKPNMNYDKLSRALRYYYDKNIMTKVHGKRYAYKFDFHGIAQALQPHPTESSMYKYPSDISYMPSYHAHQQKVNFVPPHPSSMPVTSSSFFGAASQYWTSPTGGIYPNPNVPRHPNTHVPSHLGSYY
# How it was run: (§1)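 Binding signal is given per hexamer as its read frequency for a factor divided by its frequency in the tag-only sample. GST-fused human transcription factors were expressed in yeast, captured on glutathione beads, barcoded with DNA and pooled with that sample, then incubated with 200 nmole of a 16-mer random double-stranded DNA library in Tris/NaCl/DTT/glycerol buffer for 30 min at room temperature. The pools were then washed, crosslinked, proximity-ligated, amplified by PCR and sequenced on an Illumina NextSeq500.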
# ELK1 = target: T2, ELK1 (Homo sapiens, UniProt P19419 1-428); details: protein: recombinant; tags: N-terminal GST; dsDNA, one strand shown
# T2 sequence: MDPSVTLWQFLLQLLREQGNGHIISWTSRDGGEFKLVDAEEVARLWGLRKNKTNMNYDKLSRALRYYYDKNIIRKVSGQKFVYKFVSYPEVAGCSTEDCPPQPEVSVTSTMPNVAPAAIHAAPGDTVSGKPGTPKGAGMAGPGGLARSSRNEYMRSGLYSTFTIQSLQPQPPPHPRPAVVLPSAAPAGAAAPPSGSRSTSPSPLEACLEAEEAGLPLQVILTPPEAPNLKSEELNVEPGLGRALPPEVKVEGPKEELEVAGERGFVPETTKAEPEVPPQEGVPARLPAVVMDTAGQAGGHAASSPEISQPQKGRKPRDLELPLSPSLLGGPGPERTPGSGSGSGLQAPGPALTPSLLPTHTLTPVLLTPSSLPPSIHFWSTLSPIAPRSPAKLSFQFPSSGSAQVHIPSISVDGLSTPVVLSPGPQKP
# How it was run: as §1
# GABPA = target: T3, GABPA (Homo sapiens, UniProt Q06546 1-454); details: protein: recombinant; tags: N-terminal GST; dsDNA, one strand shown
# T3 sequence: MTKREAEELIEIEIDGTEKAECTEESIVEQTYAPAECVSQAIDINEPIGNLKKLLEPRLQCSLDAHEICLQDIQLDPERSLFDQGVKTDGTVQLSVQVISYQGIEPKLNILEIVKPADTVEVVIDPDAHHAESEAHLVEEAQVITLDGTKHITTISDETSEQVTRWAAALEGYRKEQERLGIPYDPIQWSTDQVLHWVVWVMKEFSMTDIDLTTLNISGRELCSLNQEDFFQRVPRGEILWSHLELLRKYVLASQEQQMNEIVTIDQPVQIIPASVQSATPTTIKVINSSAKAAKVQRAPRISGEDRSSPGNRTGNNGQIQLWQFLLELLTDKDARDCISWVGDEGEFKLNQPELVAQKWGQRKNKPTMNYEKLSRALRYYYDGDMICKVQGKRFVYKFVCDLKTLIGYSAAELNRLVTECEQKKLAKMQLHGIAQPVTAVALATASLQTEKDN
# How it was run: as §1
# ERG = target: T4, ERG (Homo sapiens, UniProt P11308 1-479); details: protein: recombinant; tags: N-terminal GST; dsDNA, one strand shown
# T4 sequence: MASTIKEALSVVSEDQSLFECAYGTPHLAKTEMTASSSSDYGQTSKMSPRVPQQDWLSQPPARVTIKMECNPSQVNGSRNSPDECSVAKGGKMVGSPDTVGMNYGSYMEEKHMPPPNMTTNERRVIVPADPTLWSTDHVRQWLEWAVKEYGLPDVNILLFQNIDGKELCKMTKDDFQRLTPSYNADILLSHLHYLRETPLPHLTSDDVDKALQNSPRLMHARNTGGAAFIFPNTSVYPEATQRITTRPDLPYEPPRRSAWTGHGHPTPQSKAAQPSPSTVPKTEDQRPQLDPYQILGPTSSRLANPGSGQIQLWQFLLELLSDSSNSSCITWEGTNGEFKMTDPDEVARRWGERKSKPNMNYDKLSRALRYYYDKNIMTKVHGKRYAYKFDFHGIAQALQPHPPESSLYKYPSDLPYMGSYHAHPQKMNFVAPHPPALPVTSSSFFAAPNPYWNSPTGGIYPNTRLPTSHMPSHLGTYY
# How it was run: as §1
# ELF1 = ELF1 (Homo sapiens, UniProt P32519 1-619); details: protein: recombinant; tags: N-terminal GST; dsDNA, one strand shown
# Chain of ELF1 (P32519 whole entry): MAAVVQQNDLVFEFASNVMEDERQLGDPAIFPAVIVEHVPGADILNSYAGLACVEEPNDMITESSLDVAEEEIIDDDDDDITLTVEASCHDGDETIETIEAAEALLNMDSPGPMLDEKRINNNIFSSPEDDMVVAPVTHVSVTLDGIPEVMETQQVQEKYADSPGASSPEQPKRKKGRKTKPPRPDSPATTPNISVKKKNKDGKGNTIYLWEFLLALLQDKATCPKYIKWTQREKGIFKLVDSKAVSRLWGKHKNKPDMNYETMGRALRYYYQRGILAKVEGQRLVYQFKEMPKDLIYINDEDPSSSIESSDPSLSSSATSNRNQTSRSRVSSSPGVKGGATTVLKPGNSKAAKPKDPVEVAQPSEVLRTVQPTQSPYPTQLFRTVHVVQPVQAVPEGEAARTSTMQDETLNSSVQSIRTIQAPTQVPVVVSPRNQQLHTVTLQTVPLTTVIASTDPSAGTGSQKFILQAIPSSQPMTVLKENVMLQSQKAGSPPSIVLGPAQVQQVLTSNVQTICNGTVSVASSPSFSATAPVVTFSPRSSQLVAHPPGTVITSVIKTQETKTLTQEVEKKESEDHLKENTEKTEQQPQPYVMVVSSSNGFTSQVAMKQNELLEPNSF
# How it was run: as §1
# EHF = target: T5, EHF (Homo sapiens, UniProt Q9NZC4 1-300); details: protein: recombinant; tags: N-terminal GST; dsDNA, one strand shown
# T5 sequence: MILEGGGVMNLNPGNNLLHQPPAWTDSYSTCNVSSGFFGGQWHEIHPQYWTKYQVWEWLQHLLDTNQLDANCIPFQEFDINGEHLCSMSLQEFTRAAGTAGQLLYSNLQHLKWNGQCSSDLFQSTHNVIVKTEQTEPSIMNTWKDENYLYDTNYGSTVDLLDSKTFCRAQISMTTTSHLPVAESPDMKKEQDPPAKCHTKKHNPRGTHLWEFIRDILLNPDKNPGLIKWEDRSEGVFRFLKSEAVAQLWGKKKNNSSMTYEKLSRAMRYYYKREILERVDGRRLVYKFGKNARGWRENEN
# How it was run: as §1
# SPI1 = SPI1 (Homo sapiens, UniProt P17947 1-270); details: protein: recombinant; tags: N-terminal GST; dsDNA, one strand shown
# How it was run: as §1
# SPIB = SPIB (Homo sapiens, UniProt Q01892 1-262); details: protein: recombinant; tags: N-terminal GST; dsDNA, one strand shown
# Chain of SPIB (Q01892 whole entry): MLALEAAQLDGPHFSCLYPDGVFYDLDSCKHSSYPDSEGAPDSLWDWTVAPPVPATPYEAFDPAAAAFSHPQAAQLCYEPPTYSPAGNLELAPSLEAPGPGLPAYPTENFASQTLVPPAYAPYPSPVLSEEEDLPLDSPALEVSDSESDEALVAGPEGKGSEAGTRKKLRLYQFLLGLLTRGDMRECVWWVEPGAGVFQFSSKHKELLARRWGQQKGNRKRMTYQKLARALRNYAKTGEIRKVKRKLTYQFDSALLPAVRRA
# How it was run: as §1
# ELK3 = target: T6, ELK3 (Homo sapiens, UniProt P41970 1-407); details: protein: recombinant; tags: N-terminal GST; dsDNA, one strand shown
# T6 sequence: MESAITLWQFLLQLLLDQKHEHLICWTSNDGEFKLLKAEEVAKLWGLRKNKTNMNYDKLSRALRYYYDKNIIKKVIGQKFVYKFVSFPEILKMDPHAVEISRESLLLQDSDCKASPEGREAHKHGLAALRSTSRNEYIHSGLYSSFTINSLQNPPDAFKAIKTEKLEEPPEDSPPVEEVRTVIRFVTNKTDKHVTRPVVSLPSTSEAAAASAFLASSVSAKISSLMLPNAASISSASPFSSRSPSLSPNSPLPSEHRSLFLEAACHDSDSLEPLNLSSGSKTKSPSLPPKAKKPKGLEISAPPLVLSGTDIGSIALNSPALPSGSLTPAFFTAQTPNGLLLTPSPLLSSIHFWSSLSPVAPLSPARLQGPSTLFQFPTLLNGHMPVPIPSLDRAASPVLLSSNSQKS
# How it was run: as §1
# FEV = target: T7, FEV (Homo sapiens, UniProt Q99581 1-238); details: protein: recombinant; tags: N-terminal GST; dsDNA, one strand shown
# T7 sequence: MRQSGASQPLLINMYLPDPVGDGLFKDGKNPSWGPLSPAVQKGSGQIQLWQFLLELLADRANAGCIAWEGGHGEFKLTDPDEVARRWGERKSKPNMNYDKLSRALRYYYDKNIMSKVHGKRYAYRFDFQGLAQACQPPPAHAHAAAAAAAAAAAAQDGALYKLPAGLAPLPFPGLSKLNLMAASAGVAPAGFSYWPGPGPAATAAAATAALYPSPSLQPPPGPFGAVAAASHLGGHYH
# How it was run: as §1
# ETV5 = ETV5 (Homo sapiens, UniProt P41161 1-510); details: protein: recombinant; tags: N-terminal GST; dsDNA, one strand shown
# Chain of ETV5 (P41161 whole entry): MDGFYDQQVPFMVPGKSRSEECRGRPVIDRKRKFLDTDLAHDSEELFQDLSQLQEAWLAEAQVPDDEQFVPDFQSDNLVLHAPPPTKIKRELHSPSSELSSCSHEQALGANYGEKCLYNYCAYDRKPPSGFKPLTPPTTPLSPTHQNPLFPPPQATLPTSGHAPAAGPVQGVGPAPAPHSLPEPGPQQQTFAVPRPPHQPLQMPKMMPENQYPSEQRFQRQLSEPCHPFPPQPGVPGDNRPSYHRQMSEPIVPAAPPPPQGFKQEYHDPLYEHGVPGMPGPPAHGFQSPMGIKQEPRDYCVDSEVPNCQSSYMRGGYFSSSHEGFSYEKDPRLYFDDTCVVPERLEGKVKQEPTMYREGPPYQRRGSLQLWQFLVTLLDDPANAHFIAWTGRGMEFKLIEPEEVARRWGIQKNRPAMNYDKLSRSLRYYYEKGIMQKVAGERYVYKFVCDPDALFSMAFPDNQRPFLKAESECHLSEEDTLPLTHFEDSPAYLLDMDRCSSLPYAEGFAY
# How it was run: as §1
# HSF1 = HSF1 (Homo sapiens, UniProt Q00613 1-529); details: protein: recombinant; tags: N-terminal GST; chain copies: 3; dsDNA, one strand shown
# Chain of HSF1 (Q00613 whole entry): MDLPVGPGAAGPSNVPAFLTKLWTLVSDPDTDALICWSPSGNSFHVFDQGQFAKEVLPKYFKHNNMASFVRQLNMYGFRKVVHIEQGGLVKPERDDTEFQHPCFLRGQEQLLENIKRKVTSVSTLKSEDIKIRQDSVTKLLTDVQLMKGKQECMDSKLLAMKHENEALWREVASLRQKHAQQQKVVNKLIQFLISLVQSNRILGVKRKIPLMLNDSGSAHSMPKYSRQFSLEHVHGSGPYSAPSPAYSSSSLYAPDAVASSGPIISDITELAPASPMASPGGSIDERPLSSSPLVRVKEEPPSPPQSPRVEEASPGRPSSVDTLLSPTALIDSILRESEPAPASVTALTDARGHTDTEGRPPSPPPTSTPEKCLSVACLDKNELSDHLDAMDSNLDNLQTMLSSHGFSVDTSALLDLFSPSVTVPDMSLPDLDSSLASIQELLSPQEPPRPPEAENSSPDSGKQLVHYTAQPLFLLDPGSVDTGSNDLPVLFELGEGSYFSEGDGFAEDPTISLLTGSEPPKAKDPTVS
# How it was run: as §1
# SPIC = target: T8, SPIC (Homo sapiens, UniProt Q8N5J4 1-248); details: protein: recombinant; tags: N-terminal GST; dsDNA, one strand shown
# T8 sequence: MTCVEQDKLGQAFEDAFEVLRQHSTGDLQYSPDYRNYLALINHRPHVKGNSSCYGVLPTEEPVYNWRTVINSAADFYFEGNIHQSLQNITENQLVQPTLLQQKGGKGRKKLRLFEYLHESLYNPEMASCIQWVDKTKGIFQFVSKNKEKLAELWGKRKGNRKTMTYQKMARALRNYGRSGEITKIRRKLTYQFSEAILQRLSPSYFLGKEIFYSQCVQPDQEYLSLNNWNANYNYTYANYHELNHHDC
# How it was run: as §1
# ELF4 = ELF4 (Homo sapiens, UniProt Q99607 1-663); details: protein: recombinant; tags: N-terminal GST; dsDNA, one strand shown
# Chain of ELF4 (Q99607 whole entry): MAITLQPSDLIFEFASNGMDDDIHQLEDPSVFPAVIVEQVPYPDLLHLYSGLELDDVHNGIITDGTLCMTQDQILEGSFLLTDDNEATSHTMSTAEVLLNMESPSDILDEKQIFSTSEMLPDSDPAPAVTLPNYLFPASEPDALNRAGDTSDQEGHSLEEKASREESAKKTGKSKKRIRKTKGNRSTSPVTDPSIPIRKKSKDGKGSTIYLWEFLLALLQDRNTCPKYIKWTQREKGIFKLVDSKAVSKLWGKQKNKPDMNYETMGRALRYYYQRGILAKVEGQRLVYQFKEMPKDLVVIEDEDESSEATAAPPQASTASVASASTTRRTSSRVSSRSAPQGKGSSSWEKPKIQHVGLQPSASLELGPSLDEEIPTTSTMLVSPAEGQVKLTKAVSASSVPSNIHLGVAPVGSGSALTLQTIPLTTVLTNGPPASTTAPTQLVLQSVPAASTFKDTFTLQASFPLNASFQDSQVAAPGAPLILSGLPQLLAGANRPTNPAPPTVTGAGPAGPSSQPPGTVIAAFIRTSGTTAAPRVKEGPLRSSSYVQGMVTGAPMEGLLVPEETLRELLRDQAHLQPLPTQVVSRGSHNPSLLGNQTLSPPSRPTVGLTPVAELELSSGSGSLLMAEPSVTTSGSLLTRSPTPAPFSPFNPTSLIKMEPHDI
# How it was run: as §1
# ELK4 = target: T9, ELK4 (Homo sapiens, UniProt P28324-2 1-405); details: protein: recombinant; tags: N-terminal GST; dsDNA, one strand shown
# T9 sequence: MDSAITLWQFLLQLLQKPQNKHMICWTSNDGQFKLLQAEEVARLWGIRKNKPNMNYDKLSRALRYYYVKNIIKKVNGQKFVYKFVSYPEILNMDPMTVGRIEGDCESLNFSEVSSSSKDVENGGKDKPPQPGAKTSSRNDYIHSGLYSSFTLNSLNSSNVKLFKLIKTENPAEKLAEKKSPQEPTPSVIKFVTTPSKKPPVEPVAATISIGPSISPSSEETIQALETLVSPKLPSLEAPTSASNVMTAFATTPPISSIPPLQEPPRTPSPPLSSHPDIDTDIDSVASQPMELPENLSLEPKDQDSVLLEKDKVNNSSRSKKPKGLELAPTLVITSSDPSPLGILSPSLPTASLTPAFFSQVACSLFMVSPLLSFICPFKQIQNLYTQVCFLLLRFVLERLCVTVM
# How it was run: as §1
# ETV2 = target: T10, ETV2 (Homo sapiens, UniProt O00321 1-342); details: protein: recombinant; tags: N-terminal GST; dsDNA, one strand shown
# T10 sequence: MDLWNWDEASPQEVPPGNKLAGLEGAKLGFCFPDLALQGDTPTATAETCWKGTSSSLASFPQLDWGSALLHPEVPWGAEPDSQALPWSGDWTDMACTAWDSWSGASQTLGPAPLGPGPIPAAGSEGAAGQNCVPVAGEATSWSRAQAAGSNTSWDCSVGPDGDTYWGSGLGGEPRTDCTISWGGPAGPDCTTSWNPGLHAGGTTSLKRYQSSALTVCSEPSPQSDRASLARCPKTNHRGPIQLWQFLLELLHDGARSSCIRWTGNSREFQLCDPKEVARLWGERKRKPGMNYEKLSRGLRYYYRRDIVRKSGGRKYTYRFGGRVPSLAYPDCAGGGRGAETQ
# How it was run: as §1
# ELF3 = target: T11, ELF3 (Homo sapiens, UniProt P78545 1-371); details: protein: recombinant; tags: N-terminal GST; dsDNA, one strand shown
# T11 sequence: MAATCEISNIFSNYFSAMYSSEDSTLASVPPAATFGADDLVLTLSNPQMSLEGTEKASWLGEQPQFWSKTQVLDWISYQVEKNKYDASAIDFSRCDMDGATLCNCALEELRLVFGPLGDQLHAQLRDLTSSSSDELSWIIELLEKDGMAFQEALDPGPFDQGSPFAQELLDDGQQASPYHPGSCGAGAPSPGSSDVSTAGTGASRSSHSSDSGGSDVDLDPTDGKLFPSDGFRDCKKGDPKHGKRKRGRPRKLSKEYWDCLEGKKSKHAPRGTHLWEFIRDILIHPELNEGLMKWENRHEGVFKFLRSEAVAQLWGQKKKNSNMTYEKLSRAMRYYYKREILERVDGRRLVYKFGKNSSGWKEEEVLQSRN
# How it was run: as §1
# CRX = CRX (Homo sapiens, UniProt O43186 1-299); details: protein: recombinant; tags: N-terminal GST; dsDNA, one strand shown
# Chain of CRX (O43186 whole entry): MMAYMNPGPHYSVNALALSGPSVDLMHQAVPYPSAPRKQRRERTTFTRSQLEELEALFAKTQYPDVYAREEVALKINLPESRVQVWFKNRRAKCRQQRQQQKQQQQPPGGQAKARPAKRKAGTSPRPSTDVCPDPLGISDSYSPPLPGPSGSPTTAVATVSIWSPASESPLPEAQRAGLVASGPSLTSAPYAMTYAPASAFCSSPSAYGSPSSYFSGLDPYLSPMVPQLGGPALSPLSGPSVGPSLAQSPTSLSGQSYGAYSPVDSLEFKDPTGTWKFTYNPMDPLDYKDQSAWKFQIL
# How it was run: as §1
# ETV1 = ETV1 (Homo sapiens, UniProt P50549 1-477); details: protein: recombinant; tags: N-terminal GST; dsDNA, one strand shown
# Chain of ETV1 (P50549 whole entry): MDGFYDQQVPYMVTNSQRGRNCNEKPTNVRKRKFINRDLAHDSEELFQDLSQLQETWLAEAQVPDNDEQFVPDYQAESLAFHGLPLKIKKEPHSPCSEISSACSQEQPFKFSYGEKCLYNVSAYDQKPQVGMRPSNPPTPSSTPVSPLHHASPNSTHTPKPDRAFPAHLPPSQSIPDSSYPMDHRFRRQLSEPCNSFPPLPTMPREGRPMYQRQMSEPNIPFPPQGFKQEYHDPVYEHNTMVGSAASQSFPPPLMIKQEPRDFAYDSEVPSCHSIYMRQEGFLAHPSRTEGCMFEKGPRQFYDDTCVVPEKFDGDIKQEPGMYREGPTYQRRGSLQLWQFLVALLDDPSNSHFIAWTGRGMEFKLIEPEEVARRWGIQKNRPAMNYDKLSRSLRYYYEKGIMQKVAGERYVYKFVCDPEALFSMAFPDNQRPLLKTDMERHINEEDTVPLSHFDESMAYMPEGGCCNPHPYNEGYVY
# How it was run: as §1
sequence,measurement,setting,value
ATCGCC,binding signal,FLI1,"1.28 fold enrichment (6-mer frequency, TF over GST control)"
same,binding signal,ELK1,"1.36 fold enrichment (6-mer frequency, TF over GST control)"
same,binding signal,GABPA,"1.27 fold enrichment (6-mer frequency, TF over GST control)"
same,binding signal,ERG,"1.29 fold enrichment (6-mer frequency, TF over GST control)"
same,binding signal,ELF1,"1.23 fold enrichment (6-mer frequency, TF over GST control)"
same,binding signal,EHF,"1.37 fold enrichment (6-mer frequency, TF over GST control)"
same,binding signal,SPI1,"1.22 fold enrichment (6-mer frequency, TF over GST control)"
same,binding signal,SPIB,"1.29 fold enrichment (6-mer frequency, TF over GST control)"
same,binding signal,ELK3,"1.27 fold enrichment (6-mer frequency, TF over GST control)"
same,binding signal,FEV,"1.24 fold enrichment (6-mer frequency, TF over GST control)"
same,binding signal,ETV5,"1.23 fold enrichment (6-mer frequency, TF over GST control)"
same,binding signal,HSF1,"1.28 fold enrichment (6-mer frequency, TF over GST control)"
same,binding signal,SPIC,"1.31 fold enrichment (6-mer frequency, TF over GST control)"
same,binding signal,ELF4,"1.24 fold enrichment (6-mer frequency, TF over GST control)"
same,binding signal,ELK4,"1.28 fold enrichment (6-mer frequency, TF over GST control)"
same,binding signal,ETV2,"1.2 fold enrichment (6-mer frequency, TF over GST control)"
same,binding signal,ELF3,"1.12 fold enrichment (6-mer frequency, TF over GST control)"
same,binding signal,CRX,"1.4 fold enrichment (6-mer frequency, TF over GST control)"
same,binding signal,ETV1,"1.32 fold enrichment (6-mer frequency, TF over GST control)"
